# Data from PubChem BioAssay AID504834 (National Center for Advancing Translational Sciences (NCATS), 2011).
# “And” between values parts separate entries of the source, which are not always exact repeats. Equal values may be shown once. The campaign covered roughly 320,000 compounds. About 22,000 (6.9%) were called active. Inconclusive results (about 27%) are left out. The call rests on the fitted dose curve; in most records, active means well fitted inhibition curve with a large enough effect; inconclusive means small, poorly fitted or top-dose-only effect, or another doubt; inactive means no such curve, though single readings can be large or run the other way. This excerpt belongs to a sample that is enriched for actives. Some compounds were tested as several samples or in several runs, with calls that do not always agree.
# Test: Primary qHTS for delayed death inhibitors of the malarial parasite plastid, 96 hour incubation
# Conditions: P. falciparum luciferase reporter growth; series mostly up to 28.7 µM; activity change, negative = inhibition: at the top concentration
# How it was run: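 Readout is luminescence from an integrated firefly luciferase in P. falciparum. Red cells, 2% hematocrit and 0.05% parasitemia final, were cultured with compound through two parasite generations (96 hours) at 37 C, 5% CO2.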
# On the % scale 0 is the no-effect control and ±100 the full control effect; potency means the concentration at half of the fitted maximal effect.
Compound,"activity change, negative = inhibition",Potency
CCc1ccc(OCC(=O)NCC(c2ccc(Cl)cc2)N2CCCCC2)cc1 (stereo not given),19.3% (inactive),–
CCOc1ccc(S(=O)(=O)N2CCC(C(=O)OCc3ccc(OC)cc3)CC2)cc1,-38.3% (inactive),–
C/C(=N\N=C(N)N)c1ccc(Cl)cc1,–,4.15 µM (active)
COc1ccc(N2CCN(CCNC(=O)CCN3C(=O)COc4ccccc43)CC2)cc1,24.2% (inactive),–
O=C(C1CC(=O)N(c2ccc(F)cc2)C1)N1CCN(c2ccccc2)CC1 (stereo not given),49.1% (inactive),–
Cc1cccc(N(C(=O)c2csnn2)C(C(=O)NCc2ccccc2)c2ccncc2)c1 (stereo not given),-0.692% (inactive),–
CNS(=O)(=O)c1cnccc1N1CCN(c2cccc(C)c2)CC1,–,10.4 µM (active)
COc1ccc(C(=O)OCC(=O)NCCCc2ccccc2)cc1OC,9.81% (inactive),–
CC1(C(=O)OCC(=O)Nc2ncc(Cl)cc2Cl)CC1(Cl)Cl (stereo not given),-1.88% (inactive),–
COc1cc(Cn2c(N)c(C(=O)NCc3ccco3)c3nc4ccccc4nc32)cc(OC)c1OC,–,1.65 µM (active)
COCCN(C(=S)Nc1ccccc1OC)C1CCN(C(C)C)CC1,-15.9% (inactive),–
O=C(/C=C/c1cccc(C(F)(F)F)c1)N1CCN(c2ccccn2)CC1,12.2% (inactive),–
Cc1ccc(-c2nc3ccccc3[nH]c2=O)cc1,111% (inactive),–
CCCCCn1c(SCCC(C)C)nc2c1c(=O)[nH]c(=O)n2C,–,13.1 µM (active)
COc1ccc(C2CC(c3cccs3)=NN2C(=O)CCC(=O)O)cc1OC (stereo not given),–,2.62 µM (active)
CC(C)(C)c1ccc(C(CC(=O)O)NS(=O)(=O)Cc2ccccc2)cc1 (stereo not given),14.4% (inactive),–
O=C(O)C1CCCCC1C(=O)N1CCN(S(=O)(=O)c2ccc(F)cc2)CC1 (stereo not given),29.1% (inactive),–
COc1ccccc1CNC(=O)CCCN1C(=O)NC2(CCCC2)C1=O,-3.02% (inactive),–
CC(C)(C)C1CCc2c(sc3nc(SCC(N)=O)nc(N)c23)C1 (stereo not given),–,9.28 µM (active)
O=C(N[C@@H](Cc1c[nH]c2ccccc12)C(=O)O)OCC1c2ccccc2-c2ccccc21,41% (inactive),–
COc1ccccc1C1/C(=C(/O)c2ccc(C)cc2)C(=O)C(=O)N1Cc1ccco1 (stereo not given),-16.6% (inactive),–
O=C(NCCCN1CCOCC1)c1ccccc1NS(=O)(=O)c1ccc(Br)cc1,-14.4% (inactive),–

Compound,"activity change, negative = inhibition",Potency
COc1ccc(C)cc1NC(=O)C(Sc1ccccc1)c1ccccc1 (stereo not given),51.7% (inactive),–
CCOC(=O)N1CCN(S(=O)(=O)N2CCCC(C(=O)NCCCN3CCC(C)CC3)C2)CC1 (stereo not given),23.7% (inactive),–
CC(C)c1ccc(S(=O)(=O)N2CCC3(CC2)OCCO3)cc1,72.8% (inactive),–
CCC(C(=O)NC1CCCC1)N(C(=O)Cn1nnc(-c2ccc(C)o2)n1)c1ccc(OC)c(OC)c1 (stereo not given),-18.7% (inactive),–
Cc1cc(C)c(S(=O)(=O)NCC2CCC(C(=O)NCc3ccc4c(c3)OCO4)CC2)c(C)c1 (stereo not given),-66.7% (inactive),–
CN(Cc1ccccc1)C(=O)CSc1nc2ccccc2[nH]1,9.42% (inactive),–
Cc1cc(C)cc(NC(=O)N(C)Cc2ccccc2)c1,-14.3% (inactive),–
COc1ccc(C(=O)NCCCN2CCOCC2)cc1Br,-0.71% (inactive),–
COc1cccc(CSc2nc3nc(C)cc(C)n3n2)c1,-2.95% (inactive),–
Cc1cc(C)n(-c2ccc(NC(=O)C3CCCCN3C(=O)c3cccs3)cc2)n1 (stereo not given),33.4% (inactive),–
COc1cccc(/C=C2/SC(=S)N(CC(=O)NC3C=CS(=O)(=O)C3)C2=O)c1 (stereo not given),37.3% (inactive),–
COc1ccc(C(=O)N2CCN(c3ccc(C(C)=O)cc3F)CC2)cc1S(=O)(=O)NC1CC1,35.2% (inactive),–
Cc1nn(CCCC(=O)NCc2ccccc2Cl)c(=O)c2nccn12,–,1.04 µM (active)
CCN(CC(=O)Nc1ccc(S(=O)(=O)N2CCCC2)cc1)CC(=O)Nc1cccc(OC)c1,-17% (inactive),–
Cc1ccc2c(c1)N(CC(=O)N1CCC(O)CC1)C(=O)CO2,20.6% (inactive),–
N/C(=N\OC(=O)/C=C/c1ccccc1)c1ccc(Br)cc1,4.24% (inactive),–
c1ccc(-n2cccc2)c(N2CCCCC2)c1,7.08% (inactive),–
Cn1c2c(c(=O)n(C)c1=O)C1c3ccccc3OCC1C(C)(C)O2 (stereo not given),–,1.65 µM (active)
COc1ccc(C2N=C(N)N=C(N)N2c2ccccc2)cc1OC (stereo not given),–,2.62 µM (active)
Cc1ccc(S(=O)(=O)N2CCC(C(=O)OCC(=O)N(C)c3ccccc3)CC2)cc1C,-10.6% (inactive),–
CCOC(=O)C1=C(COC(=O)[C@H](C)NS(=O)(=O)c2ccccc2F)NC(=O)NC1C (stereo not given in full),-11% (inactive),–
CC(Cc1cccs1)NCc1ccc(Cl)cc1 (stereo not given),54.2% (inactive),–

Compound,"activity change, negative = inhibition",Potency
Cc1cccc([C@@H]2[C@@H]3C(=O)N(C)C(=O)[C@@H]3[C@@H]3C(=O)Nc4ccccc4C(=O)N23)c1,35.7% (inactive),–
CCOc1ccc2nc(NCCNS(=O)(=O)c3ccccc3)c(C#N)cc2c1,–,13.1 µM (active)
CCOC(=O)Cc1csc(NC(=O)CSc2nc(C)cc(=O)[nH]2)n1,4.63% (inactive),–
COc1ccc(C(=O)c2c(C)c(CCC#N)n3ccccc23)c(OC)c1,-23.2% (inactive),–
CN(NC(=O)c1ccccc1)c1nc2ccccc2nc1C(F)(F)F,31.1% (inactive),–
Cc1cc(C(F)(F)F)nn1CC(=O)N1CCCC1,49.1% (inactive),–
COc1ccc(Cc2nc(-c3ccccn3)no2)cc1OC,14.9% (inactive),–
CN=C(NC#N)NCCSCc1nc[nH]c1C,–,inactive and 13.5 µM (active)
Cc1nc2sccn2c(=O)c1S(=O)(=O)NCCc1ccccc1,0% (inactive),–
COc1ccc(NS(=O)(=O)c2ccc(C)c(C(=O)NNC(=O)c3csc(N4CCOCC4)n3)c2)cc1,-1.4% (inactive),–
COc1cc(OC)cc(/C(N)=N/O)c1,110% (inactive),–
COc1ccccc1C(=O)COC(=O)CSCC(=O)Nc1cc(C)on1,11.2% (inactive),–
CN1CCC[C@@H]1CCO[C@](C)(c1ccccc1)c1ccc(Cl)cc1,–,15.1 µM (active)
CCn1c(C(O)c2cc(OC)ccc2OC)nc2ccccc21 (stereo not given),–,9.28 µM (active)
CSc1nc(C)nc2c1c(=O)n(C)c(=O)n2C,15.9% (inactive),–
CN1CCN(C(=O)C2=C[C@H](c3ccc4c(c3)OCO4)C[C@H](OCc3ccc(CO)cc3)O2)CC1,-0.234% (inactive),–
CC(=O)OCCOCn1cnn2c(=O)c(Br)c(C)nc12,38.7% (inactive),–
CCN(CC)S(=O)(=O)c1ccc(N2CCOCC2)c(NC(=O)C2CSC3(C)CCC(=O)N23)c1 (stereo not given),–,10.4 µM (active)
CCCOc1ccc(Cc2c(O)nc(SC)[nH]c2=O)cc1C,-14.5% (inactive),–
C/C=C/C(=O)OCc1csc(CC(=O)Nc2ccccc2C)n1,-7.19% (inactive),–
CN(c1ccccc1)S(=O)(=O)c1ccc(C(=O)NCCc2ccccc2)cc1,4.97% (inactive),–
